D2 antagonist = antagonists of human D2 dopamine receptor; P14416; HEK293 TREx D2 cells, calcium flux, dopamine EC80; inhibition, % at 10 µM; actives 2% (n = 340,000); in the data active = inhibition above about 30%; inactive = below that, where a call was filed
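Measurement of antagonist activity uses fluorescent calcium dye in inducible HEK293 T-REx D2 cells: 10 s baseline, compound addition with 180 s read, EC80 dopamine addition with a further 180 s read.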
D2 PAM-1 = positively modulates the human D2 dopamine receptor allosterically. actives 0.34% (n = 340,000). P14416. AID 485347. HEK293 T-REx D2, calcium flux, EC20 dopamine potentiation. potentiation, % at 10 µM;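 active = potentiation over 3 SD above the plate norm, cut at about 30% in these data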
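Calcium flux readout, no-wash dye, 1 read/s. Inducible HEK293 Trex D2 line, overnight 30 C. Compound alone 180 s (agonist flags), then EC20 dopamine, another 180 s to score potentiation.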
D2 PAM-2 = human D2 receptor positive allosteric modulation; P14416; DiscoveRx D2 beta-arrestin cells, luminescence, 90 min; 100% = 57 uM dopamine signal; potentiation, % (test concentration not listed); actives 0.23% (n = 360,000); in the data active = potentiation above about 50%; inconclusive = mostly about 30% to 49%
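D2 cells co-treated with compound plus 50 nM dopamine (EC20) for 90 min at 37 deg C to detect potentiation. Beta-arrestin recruitment was read as enzyme-fragment luminescence after 1 h at ambient temperature. Full response was set by 57 uM dopamine.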
D2 ag-1 = agonists of human D2 dopamine receptor. P14416. HEK293 T-REx D2 cells, calcium flux agonist mode. activation, % at 2 µM. actives 0.53% (n = 340,000). AID 485358;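 active = activation over 3 SD above normal in the single-dose calcium agonist read, cut at about 30% in these data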
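Agonism scored from kinetic calcium signal (1 read/sec, 180 s) following compound pin transfer, after a 10 s baseline. Cells: HEK293 Trex line expressing inducible D2 receptor coupled to calcium, dye-loaded after overnight culture at 30 C.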
D2 ag-2 = agonists of human D2 dopamine receptor (beta-arrestin) | activation, % (concentration not given with the values) | actives 0.084% (n = 360,000) | DiscoveRx PathHunter D2 beta-arrestin, luminescence, 90 min; 100% = 57 uM dopamine signal | P14416 | AID 624465; in the data active = activation above about 40%; inconclusive = between about 15% and that limit
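DiscoveRx PathHunter D2 beta-arrestin cells (2,100/well) attached overnight, then compound-stimulated 90 min at 37 C in HBSS/10 mM HEPES/0.1% Tween-20 buffer; beta-galactosidase complementation read by luminescence after 1 h at ambient temperature. Dopamine 57 uM final (EC100) as control.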
D3 arrestin ag = confirmation of human D3 dopamine receptor agonists, beta-arrestin; shares compounds with D2 ag-1; DiscoveRx D3 beta-arrestin cells, luminescence, 90 min; Potency, µM (titrated, usually from 76.9 µM), most hits filed as activators; actives 4% (n = 2,300); AID 720506; also: nearly all actives have a fitted effect of over 70% in size
Target sequence (P35462 whole entry, looked up): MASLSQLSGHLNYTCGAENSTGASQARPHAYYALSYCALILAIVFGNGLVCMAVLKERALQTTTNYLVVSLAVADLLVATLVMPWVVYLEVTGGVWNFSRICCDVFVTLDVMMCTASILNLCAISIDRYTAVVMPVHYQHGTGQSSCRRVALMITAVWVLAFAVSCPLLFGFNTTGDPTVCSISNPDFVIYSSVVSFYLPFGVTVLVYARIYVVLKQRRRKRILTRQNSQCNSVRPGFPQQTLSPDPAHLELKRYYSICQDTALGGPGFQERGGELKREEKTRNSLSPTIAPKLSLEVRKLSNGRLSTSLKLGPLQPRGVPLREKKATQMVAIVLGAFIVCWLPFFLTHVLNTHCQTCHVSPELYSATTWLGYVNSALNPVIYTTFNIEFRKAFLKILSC
D2 ag-3 = counter-screen for D3 agonists: human D2 dopamine receptor agonism | Potency, µM (doses to about 76.9 µM), actives largely listed as activators | shares compounds with D2 ag-1 | actives 5.9% (n = 2,300) | DiscoveRx PathHunter D2 beta-arrestin, luminescence, 90 min; response scale: percent relative to full dopamine signal; also: nearly all actives have a fitted effect of over 70% in size
A number is an active result; n = inactive; u = inconclusive; x = not tested or not shown. This is a sample that favours compounds with a hit; in the whole collection about 2.4% have one here. Unless noted, calls follow the shape of the dose curve; as a rule, active = well fitted activation curve with a large enough effect; inconclusive = small, poorly fitted or top-dose-only effect; inactive = flat fitted curve, though single readings scatter.

SMILES | D2 antagonist | D2 PAM-1 | D2 PAM-2 | D2 ag-1 | D2 ag-2 | D3 arrestin ag | D2 ag-3
Cc1cccc(Cc2c(C)nc3nc(SCC(=O)NCc4ccccc4)nn3c2C)c1 | x | n | x | n | x | x | x
COc1ccc(N2CCN(CCCNS(=O)(=O)c3ccc4c(c3)oc(=O)n4C)CC2)cc1 | n | n | n | n | n | n | n
O=c1cc(-c2cccs2)oc2ccc(Cl)cc12 | n | n | n | n | n | x | x
Nc1cc(=O)nc(SCC(=O)N2CCN(c3ccccc3)CC2)n1-c1ccc(F)cc1 | n | n | n | n | n | n | n
C/C(=N\O)c1ccco1 | n | n | n | n | n | n | n
O=C(C1=C(O)/C(=C/c2ccc(O)cc2)CCC1)C(F)(F)F | n | n | n | n | n | n | n
COc1ccc(C(=O)Nc2cccc(OC(=O)c3ccco3)c2)cc1 | n | n | n | n | n | x | x
O=C(C[n+]1ccccc1)N/N=C/c1cccc(Cl)c1Cl | n | n | n | n | n | x | x
O=C(CC(c1ccccc1)c1cc(Br)ccc1O)NCCCN1CCOCC1 (stereo not given) | n | n | n | n | n | x | x
Cc1ccc(NC(=O)CNC(=O)c2ccc3c(c2)OCO3)nc1 | n | n | n | n | n | n | n
CCOc1ccc(Cc2onc3c2C(=O)CCC3)cc1OCC | n | n | n | n | n | x | x
O=C(C1CCCN(Cc2cccnc2)C1)N1CCCCC1 (stereo not given) | n | n | n | n | n | n | n
COc1cc2nc(SCc3ccc(Cl)cc3)n3nc(CCn4nc(C)cc4C)nc3c2cc1OC | x | n | x | n | x | x | x
CCOc1cc(N2CCOCC2)c(OCC)cc1NC(=O)COc1cccc(CC)c1 | n | n | n | n | n | n | n
Cc1cc(C)nc(/N=C(\N)Nc2ccc([N+](=O)[O-])cc2)n1 | 37 | n | n | n | n | n | n
Cn1c(=O)cc(SCC(=O)NCCCN2CCN(c3ccccc3F)CC2)c2ccccc21 | 91.6 | n | n | 75.5 | u | n | u
O=C(c1ccc2c(c1)CCN2S(=O)(=O)c1ccc(Cl)cc1)N1CCN(c2ccc(F)cc2)CC1 | x | n | x | n | x | x | x
Cc1c(-c2ccccc2)nc2ccccc2c1C(=O)OCC(=O)Nc1ncc(C(F)(F)F)cc1Cl | 30.0 | n | n | n | n | n | n
CS(=O)(=O)c1ccccc1C(=O)N1CCN(Cc2ccccc2)CC1 | x | x | n | x | n | n | n
COc1ccccc1OCC(=O)NC1CCSc2ccccc21 (stereo not given) | n | n | n | n | n | n | n
CCC(C)NC(=O)c1cccc(NC(=O)c2nsc3ccccc23)c1 (stereo not given) | x | n | x | n | x | x | x
N#CCCCSc1ncccc1-c1nc2ccccc2[nH]1 | n | n | n | n | n | x | x
Cc1cc(NC(=O)CSCC(=O)Nc2cc(C(F)(F)F)ccc2N2CCOCC2)no1 | n | n | n | n | n | n | n
CCCCC(=O)Nc1ccc2oc(-c3ccncc3)nc2c1 | x | x | n | x | n | x | x
Cc1cc(C(C)(C)C)ccc1OCCN1CCCC1 | x | x | n | x | n | n | n
CCOC(=O)C1CCN(C(=O)COC(=O)c2oc3ccccc3c2C)CC1 | n | n | n | n | n | x | x
CCOC(=O)Cc1c[nH]c(=S)[nH]c1=O | x | x | n | x | n | x | x
O=[N+]([O-])c1cccc(-c2ccc(CN3CCN(c4ccccc4)CC3)o2)c1 | 47 | n | n | 52 | n | n | n
N#CCN(C(=O)COC(=O)CCCNC(=O)c1ccc(Cl)cc1)c1ccccc1 | n | n | n | n | n | n | n
Cc1nc2ccccc2nc(=O)c1NNc1ccccc1 | n | n | n | 75 | n | n | n

Screening data (PubChem BioAssay)
